Tests used:
Experiment in all cases: DAPPL (digital affinity profiling via proximity ligation, sequencing); 10 mM Tris-HCl pH 7.5, 50 mM NaCl, 1 mM DTT, 4% glycerol, room temperature, 30 min; GST-TFs on glutathione beads, 16-mer random dsDNA library, 0.1% formaldehyde crosslink after washing; high values mean tight binding
Settings in all cases: protein: recombinant; tags: N-terminal GST; dsDNA, one strand shown
GABPA = biological target: T1, GABPA (Homo sapiens, UniProt Q06546 1-454)
T1 sequence: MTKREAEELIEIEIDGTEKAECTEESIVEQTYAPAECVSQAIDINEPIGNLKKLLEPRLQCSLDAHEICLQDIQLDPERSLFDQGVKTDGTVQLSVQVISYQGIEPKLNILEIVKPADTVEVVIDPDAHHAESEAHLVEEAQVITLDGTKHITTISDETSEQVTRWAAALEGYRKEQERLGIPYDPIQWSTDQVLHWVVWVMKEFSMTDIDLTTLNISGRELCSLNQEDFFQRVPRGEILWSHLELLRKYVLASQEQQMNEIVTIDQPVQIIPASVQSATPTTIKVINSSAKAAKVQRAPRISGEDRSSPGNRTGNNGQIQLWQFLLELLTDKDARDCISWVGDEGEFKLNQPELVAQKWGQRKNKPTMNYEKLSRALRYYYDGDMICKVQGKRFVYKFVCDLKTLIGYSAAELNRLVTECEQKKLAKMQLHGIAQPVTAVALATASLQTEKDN
Outline: (§1)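 GST fusions of human transcription factors were expressed in yeast and captured with glutathione beads. Once given DNA barcodes and pooled alongside a tag-only sample, they were incubated for 30 min at room temperature with 200 nmole of a random double-stranded 16-mer DNA library in Tris/NaCl/DTT/glycerol buffer, then washed, crosslinked (0.1% formaldehyde), proximity-ligated, PCR-amplified and sequenced on an Illumina NextSeq500. The binding signal of each hexamer is its read frequency for a factor divided by its frequency for the tag-only sample.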

ELF1 = ELF1 (Homo sapiens, UniProt P32519 1-619)
Sequence of ELF1 (P32519 whole entry): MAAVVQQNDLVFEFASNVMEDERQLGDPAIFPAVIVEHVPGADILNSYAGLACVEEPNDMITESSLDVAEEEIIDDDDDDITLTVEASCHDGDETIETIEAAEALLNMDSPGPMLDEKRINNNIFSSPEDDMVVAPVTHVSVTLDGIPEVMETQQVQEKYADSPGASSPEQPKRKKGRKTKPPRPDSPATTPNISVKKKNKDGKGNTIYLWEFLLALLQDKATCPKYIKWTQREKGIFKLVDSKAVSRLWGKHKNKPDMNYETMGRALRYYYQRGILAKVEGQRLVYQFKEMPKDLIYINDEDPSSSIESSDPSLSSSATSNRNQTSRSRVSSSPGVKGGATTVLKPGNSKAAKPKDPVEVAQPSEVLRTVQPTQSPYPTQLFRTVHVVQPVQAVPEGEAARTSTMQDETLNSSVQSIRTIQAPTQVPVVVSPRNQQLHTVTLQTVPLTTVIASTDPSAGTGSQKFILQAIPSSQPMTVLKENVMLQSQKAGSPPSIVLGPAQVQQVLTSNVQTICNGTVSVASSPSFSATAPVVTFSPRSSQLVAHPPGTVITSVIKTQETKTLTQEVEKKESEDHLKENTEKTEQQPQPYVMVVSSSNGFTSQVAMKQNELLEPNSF
Outline: as §1

EHF = biological target: T2, EHF (Homo sapiens, UniProt Q9NZC4 1-300)
T2 sequence: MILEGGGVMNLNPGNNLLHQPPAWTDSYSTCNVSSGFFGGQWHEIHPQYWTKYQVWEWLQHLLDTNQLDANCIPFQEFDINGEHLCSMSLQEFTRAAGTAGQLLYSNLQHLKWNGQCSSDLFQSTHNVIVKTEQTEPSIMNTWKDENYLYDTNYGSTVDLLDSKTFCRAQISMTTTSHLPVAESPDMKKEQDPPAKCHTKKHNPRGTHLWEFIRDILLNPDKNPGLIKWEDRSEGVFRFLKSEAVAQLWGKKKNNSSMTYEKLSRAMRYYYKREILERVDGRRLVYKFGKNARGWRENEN
Outline: as §1

SPIB = SPIB (Homo sapiens, UniProt Q01892 1-262)
Sequence of SPIB (Q01892 whole entry): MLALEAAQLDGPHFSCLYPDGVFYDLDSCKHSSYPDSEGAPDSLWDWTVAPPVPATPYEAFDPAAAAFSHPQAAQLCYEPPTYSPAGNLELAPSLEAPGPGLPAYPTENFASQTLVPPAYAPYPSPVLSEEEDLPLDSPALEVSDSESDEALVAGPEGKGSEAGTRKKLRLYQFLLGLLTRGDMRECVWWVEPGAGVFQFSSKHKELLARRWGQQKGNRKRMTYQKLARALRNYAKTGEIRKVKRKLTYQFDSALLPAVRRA
Outline: as §1

ELK3 = biological target: T3, ELK3 (Homo sapiens, UniProt P41970 1-407)
T3 sequence: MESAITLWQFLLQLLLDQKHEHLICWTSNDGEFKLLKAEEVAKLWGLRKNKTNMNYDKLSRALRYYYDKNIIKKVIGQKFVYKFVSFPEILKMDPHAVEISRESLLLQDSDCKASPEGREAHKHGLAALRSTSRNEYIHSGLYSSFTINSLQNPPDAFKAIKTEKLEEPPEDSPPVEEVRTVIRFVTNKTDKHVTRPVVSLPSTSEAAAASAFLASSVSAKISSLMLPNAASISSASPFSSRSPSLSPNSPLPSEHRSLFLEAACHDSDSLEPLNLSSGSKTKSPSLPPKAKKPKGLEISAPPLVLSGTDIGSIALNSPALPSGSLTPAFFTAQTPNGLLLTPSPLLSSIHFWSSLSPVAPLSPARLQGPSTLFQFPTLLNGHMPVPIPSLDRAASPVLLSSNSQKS
Outline: as §1

FEV = biological target: T4, FEV (Homo sapiens, UniProt Q99581 1-238)
T4 sequence: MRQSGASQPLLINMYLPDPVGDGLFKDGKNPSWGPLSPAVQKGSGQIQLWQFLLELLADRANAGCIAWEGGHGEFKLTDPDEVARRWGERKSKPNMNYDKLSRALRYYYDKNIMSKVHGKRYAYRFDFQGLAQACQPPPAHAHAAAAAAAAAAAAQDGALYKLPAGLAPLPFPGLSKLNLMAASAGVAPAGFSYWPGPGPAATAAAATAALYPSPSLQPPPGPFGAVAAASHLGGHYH
Outline: as §1

ETV5 = ETV5 (Homo sapiens, UniProt P41161 1-510)
Sequence of ETV5 (P41161 whole entry): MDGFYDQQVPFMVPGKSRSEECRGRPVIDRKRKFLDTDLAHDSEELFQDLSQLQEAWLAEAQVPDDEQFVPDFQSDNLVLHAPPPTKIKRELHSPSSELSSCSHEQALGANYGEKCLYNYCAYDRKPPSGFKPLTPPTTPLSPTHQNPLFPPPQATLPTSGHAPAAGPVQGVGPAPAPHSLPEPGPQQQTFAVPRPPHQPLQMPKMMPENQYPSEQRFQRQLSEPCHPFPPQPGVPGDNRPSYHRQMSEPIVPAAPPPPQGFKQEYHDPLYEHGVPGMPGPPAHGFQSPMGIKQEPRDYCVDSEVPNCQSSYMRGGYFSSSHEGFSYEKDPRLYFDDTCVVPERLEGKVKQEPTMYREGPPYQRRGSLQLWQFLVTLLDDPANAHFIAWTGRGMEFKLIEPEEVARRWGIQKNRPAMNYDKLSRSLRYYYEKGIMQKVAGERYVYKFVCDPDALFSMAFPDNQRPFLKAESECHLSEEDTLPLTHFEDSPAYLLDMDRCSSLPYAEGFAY
Outline: as §1

ELF3 = biological target: T5, ELF3 (Homo sapiens, UniProt P78545 1-371)
T5 sequence: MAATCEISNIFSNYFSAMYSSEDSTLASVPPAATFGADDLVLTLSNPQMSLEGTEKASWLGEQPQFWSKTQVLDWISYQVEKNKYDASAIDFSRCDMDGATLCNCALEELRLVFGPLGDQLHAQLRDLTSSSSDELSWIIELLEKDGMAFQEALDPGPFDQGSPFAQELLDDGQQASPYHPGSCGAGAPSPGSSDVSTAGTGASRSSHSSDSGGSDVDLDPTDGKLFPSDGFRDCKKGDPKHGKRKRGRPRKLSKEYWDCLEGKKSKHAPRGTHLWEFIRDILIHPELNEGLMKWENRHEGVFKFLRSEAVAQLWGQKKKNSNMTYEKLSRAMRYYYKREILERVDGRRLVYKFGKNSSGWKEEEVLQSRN
Outline: as §1

SPDEF = biological target: T6, SPDEF (Homo sapiens, UniProt O95238 1-335)
T6 sequence: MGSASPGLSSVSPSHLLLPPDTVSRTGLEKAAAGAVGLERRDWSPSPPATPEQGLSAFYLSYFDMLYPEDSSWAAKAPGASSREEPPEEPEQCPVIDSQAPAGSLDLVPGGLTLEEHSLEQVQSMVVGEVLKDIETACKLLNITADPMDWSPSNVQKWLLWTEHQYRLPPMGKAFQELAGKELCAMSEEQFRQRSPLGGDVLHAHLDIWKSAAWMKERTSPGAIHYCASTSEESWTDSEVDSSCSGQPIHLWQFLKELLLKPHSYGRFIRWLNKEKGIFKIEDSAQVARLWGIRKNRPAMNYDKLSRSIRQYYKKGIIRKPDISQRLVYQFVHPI
Outline: as §1

ETV7 = biological target: T7, ETV7 (Homo sapiens, UniProt Q9Y603 1-341)
T7 sequence: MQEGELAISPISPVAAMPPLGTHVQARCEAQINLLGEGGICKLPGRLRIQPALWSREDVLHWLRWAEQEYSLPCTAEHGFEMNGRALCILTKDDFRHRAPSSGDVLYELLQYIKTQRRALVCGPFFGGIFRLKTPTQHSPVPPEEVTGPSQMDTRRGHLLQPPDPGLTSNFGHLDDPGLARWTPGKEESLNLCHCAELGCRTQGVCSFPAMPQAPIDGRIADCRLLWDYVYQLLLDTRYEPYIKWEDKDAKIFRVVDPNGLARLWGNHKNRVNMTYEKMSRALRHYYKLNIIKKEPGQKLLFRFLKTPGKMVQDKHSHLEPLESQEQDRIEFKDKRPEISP
Outline: as §1

ETV6 = ETV6 (Homo sapiens, UniProt P41212 1-452)
Sequence of ETV6 (P41212 whole entry): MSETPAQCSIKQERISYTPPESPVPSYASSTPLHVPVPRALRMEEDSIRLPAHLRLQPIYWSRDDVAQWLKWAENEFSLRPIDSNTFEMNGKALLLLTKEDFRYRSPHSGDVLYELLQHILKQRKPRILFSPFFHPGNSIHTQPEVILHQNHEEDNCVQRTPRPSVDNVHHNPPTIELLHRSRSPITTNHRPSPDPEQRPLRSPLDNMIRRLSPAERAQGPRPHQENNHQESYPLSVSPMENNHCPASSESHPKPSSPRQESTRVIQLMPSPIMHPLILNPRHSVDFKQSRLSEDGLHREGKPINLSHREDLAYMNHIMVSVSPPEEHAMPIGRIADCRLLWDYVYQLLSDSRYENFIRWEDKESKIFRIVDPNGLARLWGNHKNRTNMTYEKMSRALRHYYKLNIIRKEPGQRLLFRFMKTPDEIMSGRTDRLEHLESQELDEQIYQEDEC
Outline: as §1

ERG = biological target: T8, ERG (Homo sapiens, UniProt P11308 1-479)
T8 sequence: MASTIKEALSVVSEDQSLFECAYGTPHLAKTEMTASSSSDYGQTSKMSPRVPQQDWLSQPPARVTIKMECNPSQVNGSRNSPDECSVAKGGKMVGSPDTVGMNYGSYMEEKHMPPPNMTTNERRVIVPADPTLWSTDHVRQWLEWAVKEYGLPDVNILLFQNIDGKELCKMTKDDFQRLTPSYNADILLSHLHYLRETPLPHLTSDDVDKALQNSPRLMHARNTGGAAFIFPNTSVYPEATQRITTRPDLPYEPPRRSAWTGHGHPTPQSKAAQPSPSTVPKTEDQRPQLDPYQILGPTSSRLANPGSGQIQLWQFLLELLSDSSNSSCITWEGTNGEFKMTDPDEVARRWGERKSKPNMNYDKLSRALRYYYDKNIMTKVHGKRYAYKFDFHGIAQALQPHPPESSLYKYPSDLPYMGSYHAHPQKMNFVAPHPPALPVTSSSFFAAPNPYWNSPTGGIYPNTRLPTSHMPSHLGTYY
Outline: as §1

ETV1 = ETV1 (Homo sapiens, UniProt P50549 1-477)
Sequence of ETV1 (P50549 whole entry): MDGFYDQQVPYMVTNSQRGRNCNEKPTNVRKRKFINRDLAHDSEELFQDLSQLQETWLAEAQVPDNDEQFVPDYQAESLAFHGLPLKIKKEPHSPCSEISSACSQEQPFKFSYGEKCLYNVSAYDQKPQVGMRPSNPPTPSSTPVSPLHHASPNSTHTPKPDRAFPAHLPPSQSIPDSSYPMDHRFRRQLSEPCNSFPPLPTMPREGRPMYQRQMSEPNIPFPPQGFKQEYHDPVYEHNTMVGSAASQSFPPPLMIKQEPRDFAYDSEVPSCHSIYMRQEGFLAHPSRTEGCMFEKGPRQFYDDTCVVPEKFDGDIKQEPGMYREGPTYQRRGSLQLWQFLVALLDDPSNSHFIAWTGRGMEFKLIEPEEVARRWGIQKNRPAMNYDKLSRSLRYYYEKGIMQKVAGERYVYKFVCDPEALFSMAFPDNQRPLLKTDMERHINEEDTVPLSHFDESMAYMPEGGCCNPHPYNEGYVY
Outline: as §1

ETV3L = biological target: T9, ETV3L (Homo sapiens, UniProt Q6ZN32 1-361)
T9 sequence: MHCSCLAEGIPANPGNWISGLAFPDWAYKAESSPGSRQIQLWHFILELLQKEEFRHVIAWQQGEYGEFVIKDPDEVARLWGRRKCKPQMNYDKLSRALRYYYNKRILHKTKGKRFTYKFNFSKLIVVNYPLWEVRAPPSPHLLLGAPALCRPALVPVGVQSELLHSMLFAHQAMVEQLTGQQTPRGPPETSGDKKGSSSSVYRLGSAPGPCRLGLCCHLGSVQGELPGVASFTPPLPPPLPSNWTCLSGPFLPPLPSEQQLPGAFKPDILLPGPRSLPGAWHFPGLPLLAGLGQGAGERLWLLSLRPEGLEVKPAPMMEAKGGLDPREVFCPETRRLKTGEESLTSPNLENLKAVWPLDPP
Outline: as §1

ETS2 = biological target: T10, ETS2 (Homo sapiens, UniProt P15036 1-469)
T10 sequence: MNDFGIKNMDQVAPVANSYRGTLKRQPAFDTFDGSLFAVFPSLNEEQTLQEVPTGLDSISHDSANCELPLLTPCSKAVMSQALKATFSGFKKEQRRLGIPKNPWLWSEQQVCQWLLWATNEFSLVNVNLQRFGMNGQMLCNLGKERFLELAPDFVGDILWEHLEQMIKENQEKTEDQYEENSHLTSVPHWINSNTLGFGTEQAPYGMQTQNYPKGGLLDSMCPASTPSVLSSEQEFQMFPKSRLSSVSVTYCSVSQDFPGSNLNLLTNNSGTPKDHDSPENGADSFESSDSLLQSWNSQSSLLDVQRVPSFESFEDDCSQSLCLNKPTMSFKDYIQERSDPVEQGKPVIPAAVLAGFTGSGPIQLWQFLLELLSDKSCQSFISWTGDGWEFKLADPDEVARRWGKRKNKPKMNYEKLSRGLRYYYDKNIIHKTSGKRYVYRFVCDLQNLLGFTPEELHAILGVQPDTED
Outline: as §1

ETV3 = biological target: T11, ETV3 (Homo sapiens, UniProt P41162-2 1-143)
T11 sequence: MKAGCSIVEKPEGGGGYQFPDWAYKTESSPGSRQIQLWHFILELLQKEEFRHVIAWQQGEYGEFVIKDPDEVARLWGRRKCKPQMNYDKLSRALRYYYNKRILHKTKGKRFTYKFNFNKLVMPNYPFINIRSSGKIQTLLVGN
Outline: as §1

Row | Sequence | binding signal (GABPA) | binding signal (ELF1) | binding signal (EHF) | binding signal (SPIB) | binding signal (ELK3) | binding signal (FEV) | binding signal (ETV5) | binding signal (ELF3) | binding signal (SPDEF) | binding signal (ETV7) | binding signal (ETV6) | binding signal (ERG) | binding signal (ETV1) | binding signal (ETV3L) | binding signal (ETS2) | binding signal (ETV3)
1 | CGGTTA | 1.01 fold enrichment (6-mer frequency, TF over GST control) | 1 fold enrichment (6-mer frequency, TF over GST control) | 1.02 fold enrichment (6-mer frequency, TF over GST control) | 1.02 fold enrichment (6-mer frequency, TF over GST control) | 1 fold enrichment (6-mer frequency, TF over GST control) | 1.04 fold enrichment (6-mer frequency, TF over GST control) | 1.05 fold enrichment (6-mer frequency, TF over GST control) | 1 fold enrichment (6-mer frequency, TF over GST control) | 1.15 fold enrichment (6-mer frequency, TF over GST control) | 1 fold enrichment (6-mer frequency, TF over GST control) | 1.09 fold enrichment (6-mer frequency, TF over GST control) |  |  |  |  | 
2 | AGGATG |  |  | 1.09 fold enrichment (6-mer frequency, TF over GST control) | 1.1 fold enrichment (6-mer frequency, TF over GST control) |  |  | 1.09 fold enrichment (6-mer frequency, TF over GST control) |  | 1.51 fold enrichment (6-mer frequency, TF over GST control) | 1.04 fold enrichment (6-mer frequency, TF over GST control) | 1.08 fold enrichment (6-mer frequency, TF over GST control) | 1.1 fold enrichment (6-mer frequency, TF over GST control) | 1.05 fold enrichment (6-mer frequency, TF over GST control) | 1.06 fold enrichment (6-mer frequency, TF over GST control) | 1.07 fold enrichment (6-mer frequency, TF over GST control) | 1.13 fold enrichment (6-mer frequency, TF over GST control)

— article PMC7862700, “An all-to-all approach to the identification of sequence-specific readers for epigenetic DNA modifications on cytosine”
